Inconclusive results are not listed. Active and inactive are the calls of the source. The call rests on the fitted dose curve; in most records, active means well fitted curve in the direction sought with a large enough effect in the repeat runs; inconclusive means weak or mixed curves; inactive means no such curve, though single readings can be large; an effect the other way counts as inactive or inconclusive.
Columns and labels:
[1] = qHTS RealTime-Glo MT Cell Viability Assay in HEK293 cells - 32 hour (AID 1224868); further: top concentration of the series differs between compounds; nearly all actives have a fitted effect of over 50% in size
Procedure, shortened: (§1)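 HEK293 cells seeded with NanoLuc/prosubstrate reagent, rested 5 h at 37 C, then dosed and kept at 37 C up to 40 h. Nonlytic real-time luminescence from viable cells read at 0, 8, 16, 24, 32 and 40 h.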

[2] = A CellTox Green Cytotoxicity Assay to monitor cytotoxicity in HEK293 cells - 0 hour (AID 1224869); further: nearly all actives have a fitted effect of over 50% in size
Procedure, shortened: (§2)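 Fluorescence intensity, read at 0, 8, 16, 24, 32 and 40 h of compound treatment, reflected dye binding to DNA of dead HEK293 cells; compounds (23 nL, DMSO) were added 5 h after plating cells with reagent.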

[3] = qHTS RealTime-Glo MT Cell Viability Assay in HepG2 cells - 40 hour (AID 1224870); further: nearly all actives have a fitted effect of over 50% in size
Procedure, shortened: (§3)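 HepG2 cells mixed with RealTime-Glo MT reagents (NanoLuc plus cell-permeant prosubstrate) were seeded at 600 cells/well, incubated 5 h at 37 C/5% CO2, then pinned with compounds in DMSO; nonlytic luminescence tracked viability during 40 h treatment.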

[4] = qHTS RealTime-Glo MT Cell Viability Assay in HEK293 cells - 16 hour (AID 1224872); further: top concentration of the series differs between compounds; nearly all actives have a fitted effect of over 50% in size
Procedure, shortened: as §1

[5] = qHTS RealTime-Glo MT Cell Viability Assay in HepG2 cells - 8 hour (AID 1224873); further: nearly all actives have a fitted effect of over 55% in size
Procedure, shortened: as §3

[6] = qHTS RealTime-Glo MT Cell Viability Assay in HEK293 cells - 40 hour (AID 1224874); details: RealTime-Glo luminescence, active compounds read low; further: nearly all actives have a fitted effect of over 50% in size
Procedure, shortened: (§4)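 Viable HEK293 cells reduce a cell-permeant prosubstrate; the product diffuses out and is consumed by NanoLuc in the medium to give light. Compounds went in after a 5 h incubation and plates were read over the treatment course.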

[7] = A CellTox Green Cytotoxicity Assay to monitor cytotoxicity in HEK293 cells - 24 hour (AID 1224875); further: series mostly up to about 77 µM; nearly all actives have a fitted effect of over 45% in size
Procedure, shortened: as §2

[8] = A CellTox Green Cytotoxicity Assay to monitor cytotoxicity in HepG2 cells - 16 hour (AID 1224876); further: nearly all actives have a fitted effect of over 45% in size
Procedure, shortened: (§5)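 Using 1536-well format, dye-containing HepG2 suspension was seeded, allowed 5 h at 37 C/5% CO2, dosed by pintool with compounds, positive and negative controls, and imaged for fluorescence across 40 h.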

[9] = qHTS RealTime-Glo MT Cell Viability Assay in HepG2 cells - 32 hour (AID 1224877); further: nearly all actives have a fitted effect of over 55% in size
Procedure, shortened: (§6)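 HepG2 cells (600/well) were dispensed with RealTime-Glo reagents, incubated 5 h at 37 °C, then treated with compounds in DMSO for up to 40 h. Nonlytic NanoLuc luminescence reflecting viable cells was read at each stated time point.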

[10] = A CellTox Green Cytotoxicity Assay to monitor cytotoxicity in HepG2 cells - 24 hour (AID 1224878); further: nearly all actives have a fitted effect of over 45% in size
Procedure, shortened: as §5

[11] = A CellTox Green Cytotoxicity Assay to monitor cytotoxicity in HepG2 cells - 40 hour (AID 1224879); further: nearly all actives have a fitted effect of over 40% in size
Procedure, shortened: as §5

[12] = qHTS RealTime-Glo MT Cell Viability Assay in HEK293 cells - 0 hour (AID 1224880); further: nearly all actives have a fitted effect of over 45% in size; further: potency means the concentration at half of the fitted maximal effect
Procedure, shortened: as §4

[13] = A CellTox Green Cytotoxicity Assay to monitor cytotoxicity in HEK293 cells - 32 hour (AID 1224881); further: nearly all actives have a fitted effect of over 40% in size
Procedure, shortened: as §2

[14] = A CellTox Green Cytotoxicity Assay to monitor cytotoxicity in HepG2 cells - 0 hour (AID 1224882); further: nearly all actives have a fitted effect of over 35% in size
Procedure, shortened: as §5

[15] = A CellTox Green Cytotoxicity Assay to monitor cytotoxicity in HepG2 cells - 32 hour (AID 1224883); further: nearly all actives have a fitted effect of over 50% in size
Procedure, shortened: as §5

[16] = A CellTox Green Cytotoxicity Assay to monitor cytotoxicity in HEK293 cells - 8 hour (AID 1224884); further: nearly all actives have a fitted effect of over 35% in size
Procedure, shortened: as §2

[17] = qHTS RealTime-Glo MT Cell Viability Assay in HepG2 cells - 16 hour (AID 1224885); further: nearly all actives have a fitted effect of over 50% in size
Procedure, shortened: as §6

[18] = qHTS RealTime-Glo MT Cell Viability Assay in HEK293 cells - 24 hour (AID 1224886)
Procedure, shortened: as §1

[19] = qHTS RealTime-Glo MT Cell Viability Assay in HEK293 cells - 8 hour (AID 1224887)
Procedure, shortened: as §4

[20] = A CellTox Green Cytotoxicity Assay to monitor cytotoxicity in HEK293 cells - 40 hour (AID 1224871); further: nearly all actives have a fitted effect of over 45% in size
Procedure, shortened: as §2
On the % scale 0 is the no-effect control and ±100 the full control effect.

COC(=O)c1ccc(C(=O)O)cc1
inactive: outcome [1] | outcome [2] | outcome [3] | outcome [4] | outcome [5] | max response [6] 1.5% | Potency [7] | Potency [8] | outcome [9] | Potency [10] | Potency [11] | Potency [12] | Potency [13] | Potency [14] | Potency [15] | Potency [16] | outcome [17] | outcome [18] | outcome [19]

CC(=O)OCC(=O)[C@@]1(O)CC[C@H]2[C@@H]3CCC4=CC(=O)C=C[C@]4(C)[C@H]3[C@@H](O)C[C@@]21C
inactive: outcome [1] | outcome [2] | outcome [3] | Potency [20] | outcome [5] | Potency [7] | outcome [9] | Potency [10] | Potency [11] | Potency [13] | Potency [14] | Potency [15] | Potency [16] | outcome [17] | outcome [18] | outcome [19]
active: Potency [12] 21.3 µM

CC12CCCC=C1C(=O)OC2=O (stereo not drawn)
inactive: outcome [1] | outcome [2] | outcome [3] | Potency [20] | outcome [5] | max response [6] 7.32% | Potency [7] | Potency [8] | outcome [9] | Potency [10] | Potency [11] | Potency [12] | Potency [13] | Potency [14] | Potency [15] | Potency [16] | outcome [17] | outcome [18] | outcome [19]

CCCCc1ccc(Cl)cc1
inactive: outcome [1] | outcome [2] | outcome [3] | outcome [4] | outcome [5] | max response [6] 8.05% | Potency [7] | Potency [8] | outcome [9] | Potency [10] | Potency [11] | Potency [12] | Potency [13] | Potency [14] | Potency [15] | Potency [16] | outcome [17] | outcome [19]

CN1C(CCl)Nc2cc(Cl)c(S(N)(=O)=O)cc2S1(=O)=O (stereo not drawn)
inactive: outcome [1] | outcome [2] | outcome [3] | outcome [4] | outcome [5] | max response [6] -6.26% | Potency [7] | Potency [8] | outcome [9] | Potency [10] | Potency [11] | Potency [12] | Potency [13] | Potency [14] | Potency [15] | Potency [16] | outcome [17] | outcome [18] | outcome [19]

CCN1CCN(C(=O)N[C@@H](C(=O)N[C@@H]2C(=O)N3C(C(=O)O)=C(CSc4nnnn4C)CS[C@H]23)c2ccc(O)cc2)C(=O)C1=O
inactive: outcome [1] | outcome [2] | outcome [3] | Potency [20] | outcome [5] | max response [6] 15.1% | Potency [7] | Potency [8] | outcome [9] | Potency [10] | Potency [11] | Potency [12] | Potency [15] | Potency [16] | outcome [17] | outcome [19]

CCCCCCC(=O)c1ccccc1
inactive: outcome [1] | outcome [2] | outcome [3] | Potency [20] | outcome [5] | max response [6] -0.886% | Potency [7] | Potency [8] | outcome [9] | Potency [10] | Potency [11] | Potency [12] | Potency [13] | Potency [14] | Potency [15] | Potency [16] | outcome [17] | outcome [18] | outcome [19]

O=C[C@@H](O)[C@H](O)[C@H](O)CO
inactive: outcome [1] | outcome [2] | outcome [3] | Potency [20] | Potency [7] | Potency [8] | outcome [9] | Potency [10] | Potency [12] | Potency [15] | Potency [16] | outcome [17] | outcome [19]

CC(C)(C)C(=O)CC(=O)C(C)(C)C
inactive: outcome [1] | outcome [2] | outcome [3] | outcome [4] | outcome [5] | max response [6] -12.1% | Potency [7] | Potency [8] | outcome [9] | Potency [10] | Potency [11] | Potency [12] | Potency [13] | Potency [14] | Potency [15] | Potency [16] | outcome [17] | outcome [18] | outcome [19]

CC(C)(C)NCC(O)COc1cccc2c1CCC(=O)N2 (stereo not drawn)
inactive: outcome [1] | outcome [2] | outcome [3] | Potency [20] | Potency [7] | Potency [8] | outcome [9] | Potency [10] | Potency [11] | Potency [12] | Potency [13] | Potency [14] | Potency [15] | Potency [16] | outcome [17] | outcome [18] | outcome [19]

COC(=O)c1cc(Cl)c(NC(C)=O)cc1OC
inactive: outcome [1] | outcome [2] | outcome [3] | Potency [20] | outcome [5] | max response [6] 0.647% | Potency [7] | Potency [8] | outcome [9] | Potency [10] | Potency [11] | Potency [12] | Potency [13] | Potency [14] | Potency [15] | Potency [16] | outcome [17] | outcome [18] | outcome [19]

CCOC(=O)CN1CCCC1=O
inactive: outcome [1] | outcome [2] | outcome [3] | Potency [20] | outcome [5] | max response [6] 0.653% | Potency [7] | Potency [8] | outcome [9] | Potency [10] | Potency [11] | Potency [12] | Potency [13] | Potency [14] | Potency [15] | Potency [16] | outcome [17] | outcome [18] | outcome [19]

CSC(=O)c1cccc2nnsc12
inactive: outcome [1] | outcome [2] | outcome [3] | Potency [20] | outcome [5] | max response [6] -1.81% | Potency [7] | Potency [8] | outcome [9] | Potency [10] | Potency [11] | Potency [12] | Potency [13] | Potency [14] | Potency [16] | outcome [17] | outcome [19]

Cc1cccc(N)n1
inactive: outcome [1] | outcome [2] | outcome [3] | Potency [20] | outcome [5] | max response [6] -4.06% | Potency [7] | outcome [9] | Potency [10] | Potency [11] | Potency [12] | Potency [13] | Potency [14] | Potency [15] | Potency [16] | outcome [17] | outcome [19]
